# Bioassay records deposited in PubChem by National Center for Advancing Translational Sciences (NCATS).
# HP1b chromo inh – inhibitors of HP1-beta chromodomain binding to methylated histone tails. P83916. AlphaScreen HP1-beta / biotin-H3K9me3 peptide binding. Potency, µM (titrated, usually from 114 µM), for the others: at the highest dose activity change, negative = inhibition, hits mostly inhibitors. actives 0.56% (n = 390,000). AID 540317; also: potency is read from the fitted curve at half-maximal effect; nearly all actives have a fitted effect of over 70% in size
# Target sequence (P83916 whole entry, looked up): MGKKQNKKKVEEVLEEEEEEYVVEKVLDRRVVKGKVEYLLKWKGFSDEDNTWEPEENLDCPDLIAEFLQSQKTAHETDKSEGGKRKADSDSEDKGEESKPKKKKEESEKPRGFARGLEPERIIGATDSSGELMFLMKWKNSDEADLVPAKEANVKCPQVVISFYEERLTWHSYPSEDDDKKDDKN
#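 AlphaScreen: HP1-beta (50 nM) preformed 30 min with biotin-H3(1-18)K9me3 peptide (50 nM) in PBS pH 7.4, 0.01% Tween-20. Compound added for 30 min at RT, then streptavidin donor/nickel chelate acceptor beads (10 ug/mL) for 30 min.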
# CtBP-E1A inh – blocks the CtBP interaction with E1A; activity change, % (no concentration beside the values); AID 651724; AlphaScreen GST-E1A/His-CtBP binding, 1536-well; stronger effect = lower value; actives 0.49% (n = 340,000); in the data active = activity change below about -65%; inconclusive = mostly about -30% to -63%; also: % is scaled to controls: 0 for no effect and ±100 for the full control effect
#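 AlphaScreen with 125 nM GST-E1A and 125 nM His-CtBP (5X stocks) in Tris pH 8.0, 300 mM NaCl, BSA, Tween 20, TCEP. Compounds preincubated 2 h at 37 deg C, then glutathione donor/nickel acceptor beads added for 1 h at 37 deg C in dark.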
# G9a inh – inhibitors of human histone lysine methyltransferase G9a; G9a H3K9 monomethylation, AlphaScreen, 2 h; Potency, µM (doses to about 102 µM), for inactives: at the top dose activity, negative = inhibition, actives largely listed as inhibitors; actives 8.8% (n = 350,000); also: potency is read from the fitted curve at half-maximal effect; % is scaled to controls: 0 for no effect and ±100 for the full control effect; nearly all actives have a fitted effect of over 75% in size
# Target sequence (Q96KQ7 913-1193 limits assumed): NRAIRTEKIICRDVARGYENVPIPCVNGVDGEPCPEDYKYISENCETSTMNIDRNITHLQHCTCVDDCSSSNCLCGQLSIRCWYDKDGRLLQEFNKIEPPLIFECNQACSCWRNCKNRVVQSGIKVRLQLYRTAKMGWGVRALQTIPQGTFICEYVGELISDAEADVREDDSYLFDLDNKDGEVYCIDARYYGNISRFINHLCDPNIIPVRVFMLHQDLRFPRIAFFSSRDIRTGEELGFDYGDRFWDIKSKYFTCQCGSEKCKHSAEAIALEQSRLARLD
#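 Chemiluminescent proximity detection of H3K9 monomethylation, read after 10 min bead incubation in the dark. Reaction: 20 nM G9a, 500 nM biotin-H3K9 peptide, 20 uM SAM cofactor, 2 h, room temperature, following 15 min enzyme-compound preincubation.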
# Six1-Eya2 blk – blocks human Six1 binding to Eya2 | AlphaScreen GST-Six1/His-Eya2 binding, biochemical; stronger effect = lower value | activity change, % (concentration not given with the values) | actives 0.56% (n = 360,000) | AID 651725; in the data active = activity change below about -65%; inconclusive = mostly about -30% to -63%; also: % is scaled to controls: 0 for no effect and ±100 for the full control effect
#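 Six1/Eya2 binding was read as AlphaScreen signal after compounds were pinned into GST-Six1 plus His-tagged Eya2 (5X stock 250/500 nM) in pH 8.0 Tris/NaCl/TCEP buffer, beads added, then incubated 1 h, 37 C, dark.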
# BAZ2B block – blocks human BAZ2B. Q9UIF8. AlphaScreen BAZ2B-H3K14Ac peptide displacement. Potency, µM (doses to about 114 µM), without a hit: at the top dose activity change, negative = inhibition, most hits filed as inhibitors. actives 4.4% (n = 360,000). AID 504333; also: potency is read from the fitted curve at half-maximal effect; % is scaled to controls: 0 for no effect and ±100 for the full control effect; nearly all actives have a fitted effect of over 60% in size
#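 BAZ2B (50 nM) with biotin-H3(5-23)K14Ac peptide (50 nM) in PBS pH 7.4, 0.01% Tween-20, preformed 30 min, then compound 30 min at room temperature; top concentration 110uM. AlphaScreen streptavidin donor/nickel chelate acceptor beads (10 ug/mL final), 20 min dark, signal read.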
# JMJD2A Tudor – inhibitors of human JMJD2A Tudor domain. O75164. AID 504339. actives 4.4% (n = 390,000). Potency, µM (top dose mostly 114 µM), for the others: at the highest dose activity change, negative = inhibition, hits mostly inhibitors. AlphaScreen JMJD2A-Tudor / H3K4me3 peptide binding; also: potency is read from the fitted curve at half-maximal effect; % is scaled to controls: 0 for no effect and ±100 for the full control effect; nearly all actives have a fitted effect of over 50% in size
# * = called active by the depositor; ? = inconclusive; · = no result shown; [ ] = another dose, or the depositor's remark. Rows were chosen to be rich in hits. Some 10% of all compounds tested hit in one or more screens of this group. Unless noted, calls follow the shape of the dose curve; as a rule, active = well fitted inhibition curve with a large enough effect; inconclusive = small, poorly fitted or top-dose-only effect; inactive = no such curve, though single readings can be large or run the other way.
SMILES,HP1b chromo inh,CtBP-E1A inh,G9a inh,Six1-Eya2 blk,BAZ2B block,JMJD2A Tudor
Cc1ccc2nc(-c3cccc(-c4nc5ccc(C)cc5o4)n3)oc2c1,?,·,·,·,·,17.8µM*
CC(=O)Nc1ccc(S(=O)(=O)Nc2nc3ccccc3nc2Nc2ccccc2)cc1,32.6%,2.8,?,5.6,-38.6%,-12.3%
O=C(C1CCN(c2nnc(-n3cccc3)s2)CC1)N1CCN(Cc2ccc3c(c2)OCO3)CC1,26.2%,-10.3,?,-3.7,?,-30.3%
Cc1nn2c(N)csc2nc1=O,·,·,79.4µM*,·,?,·
O=C(O)c1cccc(N=NN2CCOCC2)c1,37.7%,2.6,15.8µM*,-2.8,-23.1%,-7.2%
CCCOc1ccc(N2C(=O)CC(NCCNc3ccc([N+](=O)[O-])cn3)C2=O)cc1 (centres undefined),32.9%,-4.5,12.6µM*,-6.6,-26.3%,-18.4%
CCOc1cc2[nH]c(=S)n(Cc3ccc(C(=O)NCCCN(CC)CC)cc3)c(=O)c2cc1OCC,-3.8%,?,35.5µM*,-13.3,-17.4%,?
CCCCOc1ccc(C(=O)NCCS(=O)(=O)N2CCN(c3ccccc3OC)CC2)cc1,22.0%[57 µM],·,-4.9%[59 µM],·,-16.1%,-22.7%
NC(=O)c1c(NC(=O)c2cnccn2)sc2c1CCCC2,24.6%,·,8.91µM*,?,-22.5%,-7.5%[11.4 µM]
CCCC(=O)N(c1ccc2oc(C)c(C(C)=O)c2c1)S(=O)(=O)c1ccc(C)c([N+](=O)[O-])c1,34.0%,3.1,-6.9%[59 µM],-4.6,5.1%,-13.5%
Cc1ccccc1N1C(=O)c2cc(N)ccc2N/C1=C\F,·,·,-2.4%[12.7 µM],·,·,·
COCCn1c(C(=O)N2CCCC2)cc2c1C[C@H]1CN(C(=O)c3ccccc3)[C@@](Cc3ccc(F)cc3)(C(=O)OC)[C@@H]21,14.8%,-1.5,?,-4.5,?,-22.9%
CCC1(C)Cc2c(sc(NC(=S)NC(=O)c3ccccc3)c2C#N)CO1 (centres undefined),-14.0%,-1.4,44.7µM*,9.1,-30.9%,-27.3%
COC(CNC(=O)c1ccc2c3c(onc13)-c1ccccc1C2=O)OC,?,-29.8,28.2µM*,?,?,50.1µM*
CC(C)C(=O)Nc1cccc(N2CCN(CCCN3C(=O)C4CCCCN4C3=O)CC2)c1 (centres undefined),18.0%,-7.0,·,10.4,·,79.4µM*
Cc1ccc(N/N=C/c2ccncc2)cc1,6.9%,-15.9,28.2µM*,-11.0,?,?
CCCNC(=O)Cn1c(=O)c2cccn2c2cccnc21,38.4%,·,-3.8%[59 µM],·,5.7%,-18.7%
Cc1cc2c(cc1S(=O)(=O)Nc1ccc(C(C)C)cc1)OCCN2C,40.4%,·,-20.7%[59 µM],·,?,-15.5%
COc1ccc(S(=O)(=O)Nc2cc(OC)cc3cccnc23)cc1,·,·,·,·,·,-19.3%
O=C(Nc1nnc(-c2ccc(Cl)s2)o1)C1CC1,30.4%,-11.7,-49.3%,-16.2,·,-26.6%
COc1cc(C(=O)Nc2nnc(SC)s2)c([N+](=O)[O-])cc1OC,27.5%,·,31.6µM*,2.9,-20.0%,-14.3%
CCOC(=O)c1noc2ncn(CC(=O)O)c(=O)c12,3.6%,·,?,·,-2.7%,-20.1%
O=C(O)CCn1cc(/C=C\C(=O)c2ccc(Cl)cc2)c(-c2cccc(Br)c2)n1,-6.0%,-0.2,2.3%[59 µM],-4.6,?,-26.7%
CCNc1ccc(Br)cc(C(=O)/C=C/c2ccc(Cl)cc2)c1=O,-34.7%,2.4,10µM*,-11.5,10µM*,44.7µM*
CCc1c(C)sc(NC(=O)/C=C/C(=O)O)c1C(N)=O,31.8%,·,35.5µM*,2.7,-7.8%,-21.1%
Oc1cccc(Nc2ncnc3ccccc23)c1,33.4%,8.2,-5.0%[12.7 µM],-0.9,2.4%,-4.3%
